# “And” between values parts separate entries of the source, which are not always exact repeats. Equal entries are not always repeated. Inconclusive results are not listed. Entries that show only a call come without a potency. A structure can be active in one record and inactive in another. The source made the active and inactive calls. Unless noted, calls come from the whole dose curve; as a rule, active = well fitted curve in the direction sought with a large enough effect in the repeat runs; inconclusive = weak or mixed curves; inactive = no such curve, though single readings can be large; an effect the other way counts as inactive or inconclusive.
# Experiments:
# [1] = qHTS assay to identify small molecule agonists of H2AX (AID 1224845; active = well fitted activation curve with a large enough effect in the signal ratio in the repeat runs, not every such curve was filed as active; the % refers to the signal ratio)
# In short: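 Phospho-H2AX Ser139 measured by HTRF (ex 320 nm; em 665 and 620 nm) after 24 hr antibody incubation. Compounds, 15 concentrations, 0.76% DMSO, were applied to CHO-K1 cells for 3hr at 37C before lysis.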
# [2] = qHTS assay to identify small molecule agonists of the hypoxia (HIF-1) signaling pathway (AID 1224846; active = well fitted activation curve with a large enough effect in the signal ratio in the repeat runs, not every such curve was filed as active; the % refers to the signal ratio)
# In short: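 Hypoxia-pathway activation was scored as increased beta-lactamase from an HRE-controlled reporter in ME-180 cells; plated at 2,000 cells per well with 0.5% dialyzed FBS, they were exposed 17 hrs to compounds and then given CCF4-AM.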
# [3] = qHTS assay to identify small molecule agonists of H2AX - cell viability counter screen (AID 1224847; calls by dose curve; note: nearly all actives have a fitted effect of over 30% in size; note: potency is the fitted concentration of half-maximal effect; for activity change, negative = cytotoxicity: top concentration of the series differs between compounds)
# In short: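 Wild-type CHO-K1 cells (10% FBS medium) were plated overnight at 37C, exposed to compounds at 15 concentrations for 3 hr at 37C (0.76% DMSO final), and viability was read as CellTiter-Glo luminescence after 30 min at room temperature.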
# [4] = qHTS RealTime-Glo MT Cell Viability Assay in HepG2 cells - 24 hour (AID 1224867); note: nearly all actives have a fitted effect of over 50% in size; note: potency is the fitted concentration of half-maximal effect
# In short: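 Luminescence read-out: viable HepG2 cells reduce a prosubstrate to a NanoLuc substrate, giving a signal proportional to live cell number. Reads taken at 0, 8, 16, 24, 32 and 40 h of compound exposure at 37 C.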
# [5] = qHTS RealTime-Glo MT Cell Viability Assay in HEK293 cells - 32 hour (AID 1224868); note: nearly all actives have a fitted effect of over 50% in size; note: potency is the fitted concentration of half-maximal effect; for activity change, negative = cytotoxic: top concentration of the series differs between compounds
# In short: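 Nonlytic real-time viability readout: viable cells convert prosubstrate to NanoLuc substrate, giving luminescence proportional to live cell number. HEK293, 600 cells/well, compound added after 5 h, continuous culture at 37 C.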
# [6] = A CellTox Green Cytotoxicity Assay to monitor cytotoxicity in HEK293 cells - 0 hour (AID 1224869); note: nearly all actives have a fitted effect of over 50% in size; note: potency is the fitted concentration of half-maximal effect
# In short: (§1)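 Seeding of HEK293 cells together with cytotoxicity dye preceded a 5 h incubation at 37 C/5% CO2. Test compounds in DMSO were then added and fluorescence monitored across 40 h.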
# [7] = qHTS RealTime-Glo MT Cell Viability Assay in HepG2 cells - 40 hour (AID 1224870); note: nearly all actives have a fitted effect of over 50% in size; note: potency is the fitted concentration of half-maximal effect
# In short: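 Real-time viability: cells seeded at 600 per well together with NanoLuc and cell-permeant prosubstrate, compounds added after 5 h incubation. Luminescence tracked at 0, 8, 16, 24, 32 and 40 h of exposure.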
# [8] = A CellTox Green Cytotoxicity Assay to monitor cytotoxicity in HEK293 cells - 40 hour (AID 1224871); note: nearly all actives have a fitted effect of over 45% in size; note: potency is the fitted concentration of half-maximal effect
# In short: as §1
# [9] = qHTS assay to identify small molecule agonists of the estrogen related receptor (ERR) signaling pathway from Tox21 library (AID 1224849; calls by dose curve; note: nearly all actives have a fitted effect of over 15% in size); conditions: ERR reporter cell line, ONE-Glo luciferase, 18 h
# In short: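 Six hours post-seeding at 37 C/5% CO2, ERR cells receive DMSO-solubilised compounds; after 18 h at 37 C, ONE-Glo reagent is applied and luminescence recorded.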
# [10] = qHTS assay to identify small molecule antagonists of the estrogen related receptor (ERR) signaling pathway from Tox21 library (AID 1224848)
# In short: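 Reading was by luminescence 30 min after ONE-Glo addition. Before that, ERR cells at 2,000 per well had rested 6 h at 37 C/5% CO2 and then received pin-tooled compounds in DMSO for 18 h at 37 C.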
SMILES,Potency [1],outcome [2],Potency [3],Potency [4],Potency [5],Potency [6],Potency [7],Potency [8],"activity change, negative = cytotoxicity [4]","activity change, negative = cytotoxic [7]","activity change, positive = activation ([9]; at 92.4 µM (top of the series))","activity change, positive = activation ([9]; at 19 µM (top of the series))",Potency [10],"activity change, positive = activation ([9]; at 42.5 µM (top of the series))"
C1COCCN1,inactive,inactive,inactive,inactive,inactive,inactive,inactive,inactive,,,,,,
OC[C@H]1O[C@@H]2O[C@H]3[C@H](O)[C@@H](O)[C@@H](O[C@H]4[C@H](O)[C@@H](O)[C@@H](O[C@H]5[C@H](O)[C@@H](O)[C@@H](O[C@H]6[C@H](O)[C@@H](O)[C@@H](O[C@H]7[C@H](O)[C@@H](O)[C@@H](O[C@H]1[C@H](O)[C@H]2O)O[C@@H]7CO)O[C@@H]6CO)O[C@@H]5CO)O[C@@H]4CO)O[C@@H]3CO,inactive,inactive,inactive,inactive,inactive,inactive,inactive,inactive,,,,,,
COC(=O)c1ccc(C)cc1,inactive,inactive,inactive,inactive,inactive,inactive,inactive,inactive,,,,,,
Clc1ccc(Sc2cc(Cl)c(Cl)cc2Cl)cc1,inactive,inactive,inactive,inactive,inactive,inactive,inactive,,,,,,,
CC1(C)C(C=C(Cl)Cl)C1C(=O)OCc1cccc(Oc2ccccc2)c1 (stereo not given),inactive,inactive,inactive,inactive,inactive,inactive,inactive,inactive,,,,,,
[Na+],inactive,inactive,inactive,inactive,inactive,inactive,inactive and 38.9 µM (active),inactive,,,,,,
CCC(Cc1c(I)cc(I)c(N)c1I)C(=O)O (stereo not given),inactive,inactive,inactive,inactive,inactive,inactive,inactive,inactive,,,,,,
CC1(C)O[C@@H]2C[C@H]3[C@@H]4C[C@H](F)C5=CC(=O)C=C[C@]5(C)[C@@]4(F)[C@@H](O)C[C@]3(C)[C@]2(C(=O)CO)O1,inactive,inactive,inactive,inactive,inactive,inactive,inactive,,,,,,,
C=CC(C)(O)CCC=C(C)C (stereo not given),inactive,inactive,inactive,inactive,inactive,inactive,inactive,inactive,,,,,,
c1ccc2c(c1)[nH]c1ccccc12,inactive,inactive,inactive,inactive,inactive,inactive,inactive,inactive,,,,,,
CCC(=O)O[C@H]1[C@H](O[C@@H]2[C@@H](C)[C@H](O[C@H]3C[C@@](C)(OC)[C@@H](O)[C@H](C)O3)[C@@H](C)C(=O)O[C@H](CC)[C@@](C)(O)[C@H](O)[C@@H](C)C(=O)[C@H](C)C[C@@]2(C)O)O[C@H](C)C[C@@H]1N(C)C,inactive,inactive,inactive,inactive,inactive,inactive,inactive,28.9 µM (active) and inactive,,,,,,
O=Cc1ccccc1C=O,inactive,inactive,inactive,inactive,inactive,inactive,38.9 µM (active) and inactive,inactive,,,,,,
CC(C)(C)c1cccc(C(C)(C)C)c1O,inactive,inactive,inactive,inactive,24 µM (active) and inactive,inactive,inactive,47.9 µM (active) and inactive,,,,,,
Cc1ccc(N)c([N+](=O)[O-])c1,inactive,inactive,inactive,inactive,inactive,inactive,inactive,,,,,,,
CC/C=C\C/C=C\C/C=C\CCCCCCCC(=O)O,inactive,inactive,inactive,inactive,inactive,inactive,inactive,inactive,,,,,,
Nc1ccc2c(c1)C(=O)c1ccccc1C2=O,inactive,inactive,98.9 µM (active) and inactive,inactive,inactive,inactive,inactive,30.3 µM (active) and inactive,,,,,,
CC(=O)Nc1ccc2c(c1)Cc1cc(NC(C)=O)ccc1-2,inactive,inactive,inactive,inactive,inactive,inactive,inactive,,,,,,,
CCCCCCOCCOCCO,inactive,inactive,inactive,inactive,inactive,inactive,inactive,inactive,,,,,,
CCCN1C=CN(C)C1,inactive,inactive,inactive,inactive,inactive,inactive,inactive,inactive,,,,,,
Cc1ccc(C)c(O)c1,inactive,inactive,inactive,inactive,inactive,inactive,inactive,,,,,,,
C=CN1CCCC1=O,inactive,inactive,inactive,inactive,inactive,inactive,inactive,inactive,,,,,,
O=[Se](O)O,inactive,inactive,inactive,,19.5 µM (active),inactive,21.9 µM (active),,-0.447% [at 15.8 µM] (inactive),2.31% [at 15.8 µM] (inactive),,,,
CC(=O)O[C@]1(C(C)=O)CC[C@H]2[C@@H]3C=C(Cl)C4=CC(=O)CC[C@]4(C)[C@H]3CC[C@@]21C,inactive,inactive,101 µM (active) and inactive,inactive,19.5 µM (active),inactive,inactive,inactive,,,,,,
C=C[C@@]1(C)CC(=O)[C@]2(O)[C@@]3(C)[C@@H](O)CCC(C)(C)[C@@H]3[C@H](O)[C@H](OC(C)=O)[C@@]2(C)O1,inactive,inactive,inactive,inactive,inactive,inactive,inactive,inactive,,,,,,
CCC/C=C/C=O,inactive,inactive,inactive,inactive,inactive,inactive,inactive,,,,,,,

SMILES,Potency [1],outcome [2],Potency [3],Potency [4],Potency [5],Potency [6],Potency [7],Potency [8],"activity change, negative = cytotoxicity [4]","activity change, negative = cytotoxic [7]","activity change, positive = activation ([9]; at 92.4 µM (top of the series))","activity change, positive = activation ([9]; at 19 µM (top of the series))",Potency [10],"activity change, positive = activation ([9]; at 42.5 µM (top of the series))"
Cc1ccc(S(=O)(=O)O)cc1C,inactive,inactive,inactive,inactive,inactive,inactive,inactive,inactive,,,,,,
C=CCNCC=C,inactive,inactive,inactive,inactive,inactive,inactive,inactive,inactive,,,,,,
CCCCCCCCCCCCO,inactive,inactive,inactive,inactive,inactive,inactive,inactive,,,,,,,
c1ccc2ncccc2c1,inactive,inactive,inactive,inactive,inactive,inactive,inactive,inactive,,,,,,
CC(=O)OC(C)C,inactive,inactive,inactive,inactive,inactive,inactive,inactive,inactive,,,,,,
C=C[Si](OCCOC)(OCCOC)OCCOC,inactive,inactive,inactive,inactive,inactive,inactive,inactive,inactive,,,,,,
COc1ccc2nc(N)sc2c1,inactive,inactive,inactive,inactive,inactive and 2.19 µM (active),inactive,inactive,,,,,,,
Cc1ccc(C(C)(C)C)cc1,inactive,inactive,inactive,inactive,inactive,inactive,inactive,inactive,,,,,,
COC(=O)CC(=O)OC,inactive,inactive,inactive,inactive,inactive,inactive,inactive,inactive,,,,,,
O=S1(=O)CCCO1,inactive,inactive,inactive,inactive,inactive,inactive,inactive,inactive,,,,,,
c1ccc2cc3ccccc3cc2c1,,inactive,inactive,inactive,inactive,inactive,inactive,,,,6.4% (inactive) and 19.8% (active),,,
CNC[C@H](O)c1ccc(O)c(O)c1,,,inactive,inactive,inactive,inactive,inactive,,,,-7.74% (inactive),16.5% (inactive),,
O=C(CCCN1CCC(O)(c2ccc(Cl)cc2)CC1)c1ccc(F)cc1,inactive,,inactive,49 µM (active) and inactive,17.4 µM (active) and 8.49 µM (active),inactive,54.9 µM (active) and inactive,49 µM (active) and inactive,,,,,,
CN(C)/N=N/c1nc[nH]c1C(N)=O,inactive,,inactive,inactive,inactive,inactive,inactive,inactive,,,-35.6% (inactive),,69.6 µM (active),-23.2% (inactive)
C[N+](C)(C)CCO,inactive,,inactive,inactive,inactive,inactive,inactive,inactive,,,,,,
CC(C)(Oc1ccc(Cl)cc1)C(=O)O,inactive,,inactive,inactive,inactive,inactive,inactive,inactive,,,,,,
Cc1cccc(Nc2ccccc2C(=O)O)c1C,inactive,,inactive,inactive,inactive,inactive,inactive,,,,,,,
CC(C)[C@@H]1CC[C@@H](C)CC1=O,inactive,inactive,inactive,inactive,inactive,inactive,inactive,inactive,,,,,,
O=C(O)COCCN1CCN(C(c2ccccc2)c2ccc(Cl)cc2)CC1 (stereo not given),,,inactive,inactive,inactive,inactive,inactive,inactive,,,,,,
CCCCCCC(C)O (stereo not given),inactive,inactive,inactive,inactive,inactive,inactive,inactive,inactive,,,,,,
CC1(C)NC(=O)N(c2ccc([N+](=O)[O-])c(C(F)(F)F)c2)C1=O,inactive,,28.4 µM (active) and inactive,inactive,24.5 µM (active),inactive,inactive,inactive,,,-43.1% (inactive),,,-39.2% (inactive)
CCCCCCCC/C=C\CCCCCCCC(=O)O,inactive,,inactive,inactive,inactive,inactive,inactive,,,,,,,
Nc1ccc(N)c(Cl)c1,,inactive,,inactive,inactive,inactive and 38.9 µM (active),inactive,,,,-59.7% (inactive) and -39% (inactive),,,
CC/C(=C(/CC)c1ccc(O)cc1)c1ccc(O)cc1,inactive,,112 µM (active) and inactive,inactive,10.9 µM (active) and 27.5 µM (active),inactive,inactive,,,,,,,
C[C@]12CC[C@@H]3c4ccc(O)cc4CC[C@H]3[C@@H]1CC[C@H]2O,inactive,,inactive,inactive,5.59 µM (active) and 13.8 µM (active),inactive,inactive,inactive,,,-38.5% (inactive) and -39.7% (inactive),,,

# Reference: PubChem BioAssay (Tox21)
